Test results taken from the supplement of paper PMC7411054.
Where a name gives a salt, the structure may show the parent alone.

System: WPMY1-TP53BP1-CLTA
Assay: lowest phenotypically active concentration; higher = less potent
Settings: treatment time: 24 h
Procedure, shortened: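 Live-cell features were measured per well and normalised to solvent control wells after fifteen gene-edited A549, HepG2 and WPMY1 reporter lines had been treated for 24 h at 0.3, 1, 3 or 9 µM in four wells each. A condition was deviating when ≥3 of 4 wells sat beyond the 95th percentile of control Euclidean distances. It was reproducible when the median replicate Pearson correlation exceeded the 95th percentile of non-replicates. Phenotypic activity demanded both.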

SMILES | lowest phenotypically active concentration [µM]
COc1cc2c(NC3CCN(C(C)C)CC3)nc(N3CCC(F)(F)CC3)nc2cc1OCCCN1CCCC1 | 1
CC(=O)c1c(C)c2cnc(Nc3ccc(N4CCNCC4)cn3)nc2n(C2CCCC2)c1=O | 9
CN1c2ccccc2C(=O)N2CCc3c([nH]c4ccccc34)[C@H]21 [Evodiamine] | 1
CO[C@H]1C=CC=C(C)C(=O)NC2=CC(=O)C(NCCN(C)C)=C(C[C@@H](C)C[C@H](OC)[C@H](O)[C@@H](C)C=C(C)[C@@H]1OC(N)=O)C2=O [17-DMAG hydrochloride] | ≤ 0.3
Cc1noc(C)c1-c1cc(O)cc(C(O)c2ccccc2)c1 (stereo not drawn) | 3
O=C(Nc1ccc(-c2ccnc(Nc3ccc(N4CCOCC4)cc3)n2)cc1)[C@@H]1CCCN1 | 3
NC1(C(=O)N[C@@H](CCO)c2ccc(Cl)cc2)CCN(c2ncnc3[nH]ccc23)CC1 | 1
NC(=O)Nc1cc(-c2cccc(F)c2)sc1C(=O)N[C@H]1CCCNC1 [AZD 7762 hydrochloride] | ≤ 0.3
COc1cc2nc(-c3cc(F)ccc3O)nc(N[C@@H]3CNC[C@H]3C(C)(C)O)c2cc1OC | 1
Cc1c[nH]c2nccc(Oc3c(F)cc(Nc4cc(Cl)nc(N)n4)cc3F)c12 | 1
C[C@H]1[C@H]2CC[C@H]3[C@@H]4CC=C5C[C@@H](N(C)C)CC[C@]5(C)[C@H]4CC[C@]23CN1C [Conessine] | 3
CON(C)C(=O)N1N=C(c2cc(F)ccc2F)S[C@@]1(CCCN)c1ccccc1 [ARRY 520 trifluoroacetate] | ≤ 0.3
CC[C@H](CO)Nc1nc(NCc2ccc(-c3ccccn3)cc2)c2ncn(C(C)C)c2n1 | ≤ 0.3
